The source made the active and inactive calls.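 The calls were made as follows, unless noted: active = NADPH fluorescence slope more negative than the mean of all samples by about 3 SD, 99.7% confidence; inactive = the rest.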
How the values were obtained:
[1] = inhibitors of TNFa-induced NFkB p65 translocation, primary screen, imaging, HUVEC, MLSMR starter and 10KST1 sets (AID 438;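 active = inhibition above 20% together with a positive visual image hit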;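 also: compound added about 3h40 before a 20 min TNFalpha stimulation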;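 as to inhibition: signal is the nuclear over cytoplasmic p65 intensity ratio per well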); conditions: HUVEC TNFa-induced p65 nuclear translocation; cell count: measured here: nuclei count (cytotoxicity indicator), at 2.08 µM; inhibition: at 2 µM, stronger effect = higher value, 0% TNFa-plus-vehicle, 100% no-TNFa wells
[2] = reduction of polyQ htt aggregates in cells – imaging, exon1htt(103Q)mCFP cells, high-content imaging, primary screen (AID 483;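 active = visual image review flags a hit and inhibition of aggregation exceeds 20%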;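 also: compound exposure lasted 3 days before fixation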;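 as to nuclei count: percent of the per-plate median nuclei count of sample wells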); conditions: exon1htt(103Q)mCFP cell line, aggregate imaging, at 2 µM; inhibition of aggregation: stronger effect = higher value; nuclei count: measured here: cell count, toxicity
[3] = endothelial E-selectin expression blockers – imaging, HUVEC, immunofluorescence, MLSMR starter and 10KST1 sets, primary screen (AID 487;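 active = visually confirmed hit in the image check and inhibition above 20%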;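 as to inhibition: signal is fraction of cell area covered by stained E-selectin grains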;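 as to nuclei count: 100% = median nuclei count of all wells on the same plate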); conditions: HUVEC TNFalpha-induced E-selectin immunofluorescence imaging, at 2 µM; inhibition: stronger effect = higher value; nuclei count: measured here: cell number, toxicity
[4] = target: Voltage-gated potassium channel subunit beta-2 (Rattus norvegicus) (UniProt P62483); experiment: inhibitors of rat Kvbeta2 reductase activity – biochemical, NADPH fluorescence, primary screen (AID 622;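 active = fluorescence slope higher than the sample average by over 3 SD, cut at about -0.22 in these data, passing the limit was not always enough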;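 also: slope of raw intensity against log time taken from 70 to 1610 s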); conditions: recombinant KvBeta, 4-cyanobenzaldehyde reduction, at 10 µM, stronger effect = higher value
Chain of Voltage-gated potassium channel subunit beta-2 (Rattus norvegicus) (P62483 whole entry, looked up): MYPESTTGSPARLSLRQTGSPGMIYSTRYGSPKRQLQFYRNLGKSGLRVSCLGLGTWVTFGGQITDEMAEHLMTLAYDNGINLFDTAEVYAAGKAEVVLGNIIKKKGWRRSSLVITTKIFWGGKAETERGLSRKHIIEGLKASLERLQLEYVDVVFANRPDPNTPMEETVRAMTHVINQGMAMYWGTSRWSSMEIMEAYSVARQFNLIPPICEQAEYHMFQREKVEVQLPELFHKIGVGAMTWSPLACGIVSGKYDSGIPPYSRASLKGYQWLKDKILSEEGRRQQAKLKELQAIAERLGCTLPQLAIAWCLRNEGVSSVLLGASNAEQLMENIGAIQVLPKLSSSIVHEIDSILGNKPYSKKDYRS

[5] = target: Voltage-gated potassium channel subunit beta-2 (Rattus norvegicus) (UniProt P62483); experiment: enhancers of rat Kvbeta2 NADPH turnover – biochemical, NADPH fluorescence, primary screen (AID 623); conditions: Recombinant KvBeta, NADPH fluorescence decrease slope, 10 min; at 10 µM; stronger effect = lower value;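 also: fluorescence intensity change per second fitted from 20 to 320 s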
[6] = target: Alpha-2C adrenergic receptor (Homo sapiens) (UniProt P18825); experiment: compounds altering alpha2C-coupled GIRK flux – cell-based, HEK293 alpha2C/GIRK1/2, thallium flux, primary screen (AID 624;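 active = fluorescence slope after compound addition differing from the mean of all screened samples at 99.7% confidence, in either direction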;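 also: slope of fluorescence ratio to pre-addition baseline per second over 15 to 24 s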); conditions: thallium flux BTC fluorescence, at 10 µM, actives lie on both sides
Chain of Alpha-2C adrenergic receptor (Homo sapiens) (P18825 whole entry, looked up): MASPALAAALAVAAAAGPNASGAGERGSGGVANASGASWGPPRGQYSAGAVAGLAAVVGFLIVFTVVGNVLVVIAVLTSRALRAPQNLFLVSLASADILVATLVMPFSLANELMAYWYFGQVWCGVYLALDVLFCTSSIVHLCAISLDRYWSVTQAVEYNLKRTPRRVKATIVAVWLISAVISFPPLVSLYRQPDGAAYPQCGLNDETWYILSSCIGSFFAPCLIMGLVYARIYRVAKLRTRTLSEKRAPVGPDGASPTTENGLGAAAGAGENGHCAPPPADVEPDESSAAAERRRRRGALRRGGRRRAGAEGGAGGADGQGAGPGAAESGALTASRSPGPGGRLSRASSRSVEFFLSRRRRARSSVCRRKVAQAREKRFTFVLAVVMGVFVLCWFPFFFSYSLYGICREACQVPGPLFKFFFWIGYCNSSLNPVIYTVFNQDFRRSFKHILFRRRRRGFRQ

[7] = blockers of RIG-like receptor reporter activation – cell-based, Sendai virus stimulus, luciferase, 10K MLSCN set, TLR/RLR signaling modifier project, primary screen (AID 602276;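 active = inhibition at or above 50% at 10 µM; inactive = inhibition below 50%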;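 also: firefly luciferase from ISG56 promoter only with Renilla not read in this screen; 0% = Sendai virus plus DMSO and 100% = medium plus DMSO without virus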); conditions: HEK293 RL24 IRF3 luciferase reporter, at 10 µM, stronger effect = higher value
[8] = TLR3 IRF3 reporter activation blockers – cell-based, poly I:C stimulus, luciferase, 10K MLSCN set, primary screen (AID 602277;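 active = inhibition of the reporter signal at or above 50%; inactive = inhibition below 50%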); conditions: HEK293-TLR3 RL24 IRF3 luciferase reporter, at 10 µM, stronger effect = higher value

SMILES	cell count [1]	inhibition [1]	inhibition of aggregation [2]	nuclei count [2]	inhibition [3]	nuclei count [3]	fluorescence slope [4]	NADPH fluorescence slope [5]	slope [6]	inhibition [7]	inhibition [8]
CCCCCCC1/C(=N/O)CCC1C(=O)OC (stereo not drawn)	656	-7.7% (inactive)	7.3% (inactive)	91.2%	-54.1% (inactive)	127%	-0.614 (inactive)	-8.9e-06 (inactive)	0.00642 (inactive)	0.917% (inactive)	10.1% (inactive)
CCC(C)(C(=O)NC1CCCCC1)N(Cc1ccco1)C(=O)c1ccc2c(c1)OCO2 (stereo not drawn)	593	-9.3% (inactive)	-2.7% (inactive)	80.7%	25.6% (inactive)	95.5%	-0.423 (inactive)	-7.4e-06 (inactive)	0.00563 (inactive)	21.1% (inactive)	49.5% (inactive)
Cc1cccc(NC(=O)c2cc(NC(=O)c3ccco3)ccc2Cl)n1	678	-2.8% (inactive)	16.4% (inactive)	83.5%	19.9% (inactive)	98%	-0.529 (inactive)	1.5e-06 (inactive)	0.00521 (inactive)	1.7% (inactive)	-7.38% (inactive)
FC(F)(F)c1cccc(N2CCN(Cc3cccnc3)CC2)c1	447	-3.8% (inactive)	-15.1% (inactive)	109%	-57.5% (inactive)	127%	-0.505 (inactive)	-6.8e-05 (inactive)	0.00521 (inactive)	17.4% (inactive)	12.1% (inactive)
O=C(CSc1nnc(CNC(=O)c2cccs2)o1)Nc1cccc(C(F)(F)F)c1	262	3.8% (inactive)	-12.8% (inactive)	78.7%	-14.2% (inactive)	111%	-0.379 (inactive)	-5.5e-05 (inactive)	0.00592 (inactive)	6.93% (inactive)	19.8% (inactive)
CCCCc1ccc(NC(=O)N[C@H](C(=O)O)C(C)C)cc1	388	-19.8% (inactive)	-0.3% (inactive)	89.1%	-26.2% (inactive)	84.1%	-0.481 (inactive)	1.8e-05 (inactive)	0.00552 (inactive)	-0.498% (inactive)	-7.11% (inactive)
CC(C)CN(C(=O)c1ccc(=O)n(C)n1)c1nc2ccccc2s1	369	4.8% (inactive)	-17.5% (inactive)	93.5%	-5.9% (inactive)	112%	-0.332 (inactive)	-7.5e-05 (inactive)	0.00541 (inactive)	-18.6% (inactive)	-44.4% (inactive)
COc1cc(OC)c(NC(=O)c2ccco2)cc1Cl	363	2.2% (inactive)	12.2% (inactive)	110%	-1.1% (inactive)	106%	-0.407 (inactive)	-4.6e-05 (inactive)	0.00173 (inactive)	21.8% (inactive)	35% (inactive)
Cc1cc(C(=O)COC(=O)C2COc3ccccc3O2)c(C)n1CC1CCCO1 (stereo not drawn)	460	0.5% (inactive)	19.3% (inactive)	81.4%	-126% (inactive)	119%	-0.373 (inactive)	-4.2e-05 (inactive)	0.00612 (inactive)	6.89% (inactive)	22.4% (inactive)
COc1ccc(Nc2ncc3c(n2)CC(c2ccc(OC)cc2)CC3=O)cc1 (stereo not drawn)	649	6.3% (inactive)	-7.5% (inactive)	101%	-5.5% (inactive)	97%	-0.298 (inactive)	-3.8e-05 (inactive)	0.0047 (inactive)	5.21% (inactive)	-19.5% (inactive)
Nc1ncnc2oc(-c3ccco3)c(-c3ccco3)c12	413	-3.3% (inactive)	15.7% (inactive)	84.7%	-29.9% (inactive)	111%	-0.49 (inactive)	-1.2e-05 (inactive)	0.00377 (inactive)	-5.47% (inactive)	-31.5% (inactive)
O=S(=O)(Nc1nc2ccccc2nc1NCc1ccco1)c1ccc(Cl)cc1	481	0.9% (inactive)	4.8% (inactive)	101%	8.2% (inactive)	129%	-0.448 (inactive)	-6.1e-05 (inactive)	0.00347 (inactive)	19.4% (inactive)	18.7% (inactive)
COc1ccc(OCCN2C(=O)NC(C)(c3ccc(C)cc3)C2=O)cc1 (stereo not drawn)	391	-14.7% (inactive)	-4.1% (inactive)	108%	-84.6% (inactive)	138%	-0.496 (inactive)	-6.9e-05 (inactive)	0.00469 (inactive)	12.5% (inactive)	5.61% (inactive)

— PubChem BioAssay
